The values below come from PubChem BioAssay (EPA / NIEHS).

Inconclusive results are not listed. Activity calls are given as the source filed them. Rule for the calls, unless noted: active = hit-call score of the fitted dose curve at least 0.9, where 1 is the maximum; inactive = score below 0.9.

In test [1] the target is Ratio of Nucleoli Translocation and Cytoplasm, AR (gene 367) (UniProt P10275). Nature of the test: UPITT_HCI_U2OS_AR_TIF2_Nucleoli_Cytoplasm_Ratio_Agonist: University of Pittsburgh U2OS Androgen Receptor-Transcriptional Intermediary Factor 2 (AR-TIF2) Agonism High Content Imaging Assay for Ratio of Nucleoli Translocation and Cytoplasm (AID 2284000; active = hit-call score of the fitted dose curve at least 0.9, where 1 is the maximum;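 note: hits raise the red nucleolar to cytoplasm ratio above vehicle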). In short, it runs like this:
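Read-out first: nucleolar-to-cytoplasm ratio of red (AR-RFP) signal, quantified by high-content imaging in U2OS cells co-expressing TIF2-GFP. Activity is scored as signal increase over DMSO. Single-point screening used 20 uM final (0.2% DMSO).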

The nature of test [2]: CCTE_Shafer_MEA_acute_spike_number: CCTE's Neural Acute Assay for Total Number of Spikes, Shafer Lab (AID 2284008).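 For AC50: curve fitted for decrease in spike count so AC50 reflects inhibitors.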 In short, it runs like this:
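Total spike count from 40 min recordings before and during compound exposure (0.03-40 uM), given as per-well percent change. Cortical cultures from rat, DIV 13 or 15, 37 C; adaptive detection threshold 8x rms noise.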

A short description of test [3]: CCTE_Shafer_MEA_acute_firing_rate_mean: CCTE's Neural Acute Assay for Mean Firing Rate, Shafer Lab (AID 2284009).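 Note: analyzed for loss of signal so actives lower firing rate relative to DMSO.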 Put shortly:
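Percent change in well-mean firing rate was derived from extracellular spikes detected at 8x rms noise (300-5000 Hz band-pass) before and after a 40-min compound exposure. Cultures were primary rat cortical neurons, tested at 0.03-40 uM.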

Test [4] is described as follows: CCTE_Shafer_MEA_acute_burst_duration_mean: CCTE's Neural Acute Assay for Mean Burst Duration, Shafer Lab (AID 2284014).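 Note: hits are decreases in mean burst duration relative to DMSO controls.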 Put shortly: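 Read-out is the per-well percent change in mean burst duration (first to last spike within a single-electrode burst) between 40-min recordings before and after compound. Cultures were primary rat cortical neurons on MEAs, dosed at 0.03-40 uM on DIV 13 or 15.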

Test [5] in a line: CCTE_Shafer_MEA_acute_per_burst_spike_number_mean: CCTE's Neural Acute Assay for Average Number of Spikes Per Burst, Shafer Lab (AID 2284015).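 Note: hits are decreases in mean spikes per burst versus baseline.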 In short, it runs like this: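 Rat primary cortical neurons on 48-well MEAs (DIV 13 or 15) were treated with 0.03-40 uM compound at 37 C. Mean spikes per burst over 40 min were recorded before and after exposure and expressed as percent change from baseline, relative to DMSO.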

The nature of test [6]: CCTE_Shafer_MEA_acute_interburst_interval_mean: CCTE's Neural Acute Assay for Mean Interburst Interval, Shafer Lab (AID 2284016).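 Note: percent change of mean interburst interval versus each well's own pre-dose baseline; curves fitted for decrease in interburst interval relative to DMSO.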 In short, it runs like this: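 Rat primary cortical neurons on 48-well MEAs at DIV 13 or 15 were exposed acutely to 0.03-40 uM. Spikes detected at 8x rms noise, 37 C. Mean interburst interval from 40 min recordings expressed as percent change from 40 min pre-treatment baseline.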

Test [7] in a line: CCTE_Harrill_HTTr_Viability_MCF7: CCTE's 6-hour Cell Viability Assessment for the High-Throughput Transcriptomics (HTTr) Platform, in MCF-7 cells cultured in DMEM + 10% fetal bovine serum, Harrill Lab (AID 2284010). Put shortly:
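Viability measured through PI dye exclusion by high-content imaging at 6 h post-dosing.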

Test [8] in a line: CCTE_Harrill_HTTr_Apoptosis_MCF7: CCTE's 6-hour Apoptosis Assessment for the High-Throughput Transcriptomics (HTTr) Platform, in MCF-7 cells cultured in DMEM + 10% fetal bovine serum, Harrill Lab (AID 2284011). In short, it runs like this: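 High-content imaging of CellEvent Caspase 3/7 Green signal follows a six-hour exposure, with eight concentrations per chemical. MCF-7 cells grown in DMEM plus 10% fetal bovine serum; activity fitted in both directions against DMSO.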

The nature of test [9]: CCTE_Harrill_HTTr_CellCount_MCF7: CCTE's Cell Proliferation Assessment for the High-Throughput Transcriptomics (HTTr) Platform, Harrill Lab (AID 2284012; active = hit-call score of the fitted dose curve at least 0.9, where 1 is the maximum;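 note: count of Hoechst-stained nuclei per well by high-content imaging in MCF-7 cells; cells exposed to compound for six hours; intended direction is loss of nuclei count meaning fewer cells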). In short, it runs like this: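 Nuclei counting (Hoechst, high content imaging) in MCF-7 after a 6 h treatment at eight concentrations. Activity fitted bidirectionally, DMSO as negative control.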
In test [10] the target is Ratio of Nucleoli Translocation and Cytoplasm, AR (gene 367) (UniProt P10275). Nature of the test: UPITT_HCI_U2OS_AR_TIF2_Nucleoli_Cytoplasm_Ratio_Antagonist: University of Pittsburgh U2OS Androgen Receptor-Transcriptional Intermediary Factor 2 (AR-TIF2) Antagonism High Content Imaging Assay for Ratio of Nucleoli Translocation and Cytoplasm (AID 2283999; active = hit-call score of the fitted dose curve at least 0.9, where 1 is the maximum;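 note: antagonists lower the DHT-driven ratio of nucleolar to cytoplasmic red signal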). In short, it runs like this: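 High-content imaging quantifies the red nucleolar:cytoplasmic fluorescence ratio in U2OS cells with AR-RFP and TIF2-GFP. Final concentrations are 20 uM (screen) or 0.195–50 uM (dose response), analysed against DHT as baseline.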
Sequence of Ratio of Nucleoli Translocation and Cytoplasm, AR (gene 367) (P10275 whole entry, looked up): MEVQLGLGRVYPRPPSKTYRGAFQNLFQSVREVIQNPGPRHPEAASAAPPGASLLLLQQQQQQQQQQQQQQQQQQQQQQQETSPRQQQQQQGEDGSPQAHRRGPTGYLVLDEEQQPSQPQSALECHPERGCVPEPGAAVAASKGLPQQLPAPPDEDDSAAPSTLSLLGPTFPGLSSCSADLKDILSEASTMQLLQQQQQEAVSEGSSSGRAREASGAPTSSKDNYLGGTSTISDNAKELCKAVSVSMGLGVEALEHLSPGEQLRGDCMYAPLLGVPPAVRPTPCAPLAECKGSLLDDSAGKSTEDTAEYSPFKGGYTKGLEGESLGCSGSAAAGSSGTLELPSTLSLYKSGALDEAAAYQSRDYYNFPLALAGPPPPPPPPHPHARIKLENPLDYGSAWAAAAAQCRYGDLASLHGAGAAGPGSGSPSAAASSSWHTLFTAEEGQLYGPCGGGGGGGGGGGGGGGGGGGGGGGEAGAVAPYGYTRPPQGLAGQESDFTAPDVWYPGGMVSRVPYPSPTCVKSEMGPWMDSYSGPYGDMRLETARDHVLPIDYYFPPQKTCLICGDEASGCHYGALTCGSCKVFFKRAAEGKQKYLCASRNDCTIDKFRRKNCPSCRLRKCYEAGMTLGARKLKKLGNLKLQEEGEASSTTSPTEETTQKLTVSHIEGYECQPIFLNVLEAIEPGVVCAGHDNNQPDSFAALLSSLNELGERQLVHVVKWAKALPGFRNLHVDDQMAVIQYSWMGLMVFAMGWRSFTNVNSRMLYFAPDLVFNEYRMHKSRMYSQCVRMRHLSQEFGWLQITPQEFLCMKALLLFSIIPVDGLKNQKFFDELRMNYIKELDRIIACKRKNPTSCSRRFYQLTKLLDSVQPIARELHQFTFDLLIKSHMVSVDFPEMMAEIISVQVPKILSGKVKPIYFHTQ

For the compound `CCCCCCCCCCCCCOS(=O)(=O)O`, in test [1], the outcome was inactive.
For the compound `CC[Si](OC(C)=O)(OC(C)=O)OC(C)=O`, the compound was called inactive in [2], in [3], in test [4], in test [5] and in [6].
In the case of `CCCCO`, the result in test [7] was inactive.
With `CCN(CC)c1ccc(C(=C2C=CC(=[N+](CC)CC)C=C2)c2ccc(S(=O)(=O)O)cc2S(=O)(=O)[O-])cc1`, the outcome in test [1] was inactive.
For orientation: AC50 means the concentration at which the activity in the assay is half-maximal. Take `C[C@H]1C[C@@H]2[C@H]([C@@H](O)C[C@@]3(C)[C@H]2CC[C@]3(O)C(=O)CO)[C@@]2(C)C=CC(=O)C=C12`: the AC50 in test [2] and in test [3] was 3 nM (active) throughout. Moreover, the outcome in [7], in [8], in [9], in test [4], in test [5] and in [6] was inactive.
On to `CCCCCCCCCCCCCCCC(=O)OC[C@H](O)[C@H]1OC(=O)C(O)=C1O`, for which the result in [10] and in test [1] was inactive.
As for `CCCCCCCCC=O`, the call in test [2], in test [3], in test [7], in test [8], in test [4] and in test [5] was inactive. The call in test [6] was inactive.
For the compound `CCCCCCCCCCCCOCCO`, in [7], the result was inactive.
For the compound `CC(=O)C(=O)O`, the outcome in test [7], in test [8] and in test [9] was inactive.
For `O=C(O)COCCN1CCN(C(c2ccccc2)c2ccc(Cl)cc2)CC1` (stereo unspecified), the result in test [7], in [8] and in [9] was inactive.
For the compound `CC(C)Oc1ccccc1O`, the outcome in test [7], in test [8] and in test [9] was inactive.
Take `CN(CCOc1ccc(CC2SC(=O)NC2=O)cc1)c1ccccn1` (stereo unspecified): the outcome in test [7], in test [8] and in test [9] was inactive.
As to `O=C(Nc1ccccc1)c1cc([N+](=O)[O-])ccc1Cl`, the outcome in [7] and in test [8] was inactive.
As for `CNC(=O)Oc1ccc2c(c1)[C@]1(C)CCN(C)[C@@H]1N2C`, the result in test [7], in test [8] and in [9] was inactive.
In the case of `CC1(C)[C@H]2CC[C@]1(C)[C@H](O)C2`, the outcome in test [7], in [8] and in test [9] was inactive.
